{
  "source": "PubChem BioAssay AID588342",
  "about": "(National Center for Advancing Translational Sciences (NCATS), 2011)",
  "note": "The whole screen tested about 360,000 compounds, of which about 25,000 (6.9%) were called active. A call without a number means that no potency is given here. Roughly 9% stayed inconclusive and do not appear here. The call rests on the fitted dose curve; in most records, active means well fitted inhibition curve with a large enough effect; inconclusive means small, poorly fitted or top-dose-only effect; inactive means flat fitted curve, though single readings scatter. This excerpt belongs to a sample that is enriched for actives. Potency means the concentration at half of the fitted maximal effect.",
  "data": [
    {"biological_target": "Luciferin 4-monooxygenase (Photinus pyralis) (UniProt P08659)", "sequence (P08659 whole entry, looked up)": "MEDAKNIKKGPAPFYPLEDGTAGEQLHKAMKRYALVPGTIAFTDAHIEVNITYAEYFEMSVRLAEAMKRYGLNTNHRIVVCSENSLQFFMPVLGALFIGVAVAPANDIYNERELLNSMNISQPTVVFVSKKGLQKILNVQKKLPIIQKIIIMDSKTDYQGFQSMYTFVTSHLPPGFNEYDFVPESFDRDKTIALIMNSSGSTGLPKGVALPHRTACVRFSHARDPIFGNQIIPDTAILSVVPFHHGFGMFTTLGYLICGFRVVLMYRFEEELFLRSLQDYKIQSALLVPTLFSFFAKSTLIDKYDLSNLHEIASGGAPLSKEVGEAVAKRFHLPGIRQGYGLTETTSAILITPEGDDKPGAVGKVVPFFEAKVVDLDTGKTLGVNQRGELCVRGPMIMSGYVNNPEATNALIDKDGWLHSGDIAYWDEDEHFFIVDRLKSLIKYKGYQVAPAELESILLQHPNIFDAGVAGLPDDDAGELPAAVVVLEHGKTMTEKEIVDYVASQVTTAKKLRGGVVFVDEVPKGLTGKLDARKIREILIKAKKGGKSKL", "test": "qHTS profiling assay for firefly luciferase inhibitor/activator using purifed enzyme and Km concentrations of substrates (counterscreen for miR-21 project); further: nearly all actives have a fitted effect of over 55% in size", "details": "purified FLuc, luminescence inhibition; series mostly up to 57.5 µM", "outline": "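Purified P. pyralis luciferase, 10 nM final, with Km-level 10 uM D-luciferin and 10 uM ATP in 50 mM Tris acetate pH 7.5, 10 mM Mg acetate, 0.01% Tween-20, 0.05% BSA; 6-point qHTS titration about 60 µM downward; luminescence read.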", "values": [
      {"smiles": "O=C(NCc1ccccc1)c1cccc(NC(=O)N2CCSc3ncccc32)c1", "Potency": "inactive"},
      {"smiles": "CS(=O)(=O)c1ccc(-c2nnn(CC(=O)Nc3ccc4c(c3)OCCO4)n2)cc1", "Potency": "inactive"},
      {"smiles": "CNCC(O)CN1CCN(c2ccccc2OC)CC1", "note": "(stereo not drawn)", "Potency": "inactive"},
      {"smiles": "O=C(N/N=C/c1c[nH]c2ccccc12)c1cc2ccccc2o1", "Potency": "13.5 µM (active)"},
      {"smiles": "Cc1ccc(F)cc1S(=O)(=O)Nc1cccc(C(=O)N2CCCC(C(N)=O)C2)c1", "note": "(stereo not drawn)", "Potency": "inactive"},
      {"smiles": "O=C(NCc1cccs1)C1CCN(S(=O)(=O)c2ccc(Cl)cc2)CC1", "Potency": "inactive"},
      {"smiles": "CC(=O)c1cccc(NC(=S)N2CCN(S(C)(=O)=O)CC2)c1", "Potency": "inactive"},
      {"smiles": "Cc1ccc(C)c(Oc2c(C(F)(F)F)oc3c(CN4CCN(C)CC4)c(O)ccc3c2=O)c1", "Potency": "inactive"},
      {"smiles": "Cc1cccc(C)c1NC(=O)COC(=O)c1c(C)nn(-c2ccccc2)c1C", "Potency": "inactive"},
      {"smiles": "CC(=O)c1ccc(OCCN2CCOCC2)cc1", "Potency": "inactive"},
      {"smiles": "Cc1ccc2nc(CN3CCN(S(=O)(=O)c4ccc(C)c(C)c4)CC3)oc2c1", "Potency": "inactive"},
      {"smiles": "COc1cc(/C=N\\Nc2ccc([N+](=O)[O-])cn2)ccc1OCC(=O)O", "Potency": "inactive"},
      {"smiles": "O=C(CSc1ccc(-c2ccc(Br)cc2)nn1)NCC1CCCO1", "note": "(stereo not drawn)", "Potency": "15.1 µM (active)"},
      {"smiles": "CSCCC(NC(=O)c1ccco1)C(=O)OCC(=O)Nc1ncc(Cl)c(C)c1Cl", "note": "(stereo not drawn)", "Potency": "inactive"},
      {"smiles": "CCc1ccc(S(=O)(=O)c2nnn3c2nc(N2CCN(CC)CC2)c2sccc23)cc1", "Potency": "inactive"},
      {"smiles": "COc1ccc(CNC(=O)c2ccc(NS(=O)(=O)c3ccc4[nH]c(=O)[nH]c4c3)cc2)cc1OC", "Potency": "inactive"},
      {"smiles": "Cc1ccc(S(=O)(=O)c2nc(-c3ccco3)oc2SCC(=O)Nc2ccc(F)cc2)cc1", "Potency": "inactive"},
      {"smiles": "COc1ccc(NC(=O)C2COc3ccccc3O2)cc1", "note": "(stereo not drawn)", "Potency": "16.9 µM (active)"},
      {"smiles": "Nc1[nH][nH]c(=O)c1N=Nc1ccc2c(c1)OCO2", "Potency": "13.5 µM (active)"},
      {"smiles": "CC(=O)c1cc(-c2ccccc2)[nH]c1N1CCCC1", "Potency": "inactive"},
      {"smiles": "CCc1ccccc1N1C(=O)CN(S(=O)(=O)CC)CC1(C)C(=O)NC1CCCCC1", "note": "(stereo not drawn)", "Potency": "inactive"},
      {"smiles": "Cc1nnc(NC(=O)c2ccc3nccnc3c2)s1", "Potency": "15.1 µM (active)"},
      {"smiles": "O=P(O)(CN1CCCCC1)CN1CCCCC1", "Potency": "inactive"},
      {"smiles": "CCC(=O)N1CCc2cc(S(=O)(=O)NC(C(=O)NCCc3ccc(C)cc3)C(C)C)ccc21", "note": "(stereo not drawn)", "Potency": "inactive"},
      {"smiles": "CCn1c(=O)c2cc(C(=O)NCCc3ccc(Cl)cc3)sc2c2ccccc21", "Potency": "inactive"},
      {"smiles": "Cc1ccc(S(=O)(=O)N2CCCCC2)cc1C(=O)N1CCN(CCO)CC1", "Potency": "inactive"},
      {"smiles": "Cc1cccc(C)c1OCCN1CCOCC1", "Potency": "inactive"},
      {"smiles": "O=C(Nc1ccccc1)O/N=C1/CCCc2occc21", "Potency": "16.9 µM (active)"}
    ]}
  ]
}
